# Source: PubChem BioAssay (EPA / NIEHS)
# Records with an inconclusive call do not appear. Active and inactive are the calls of the source. The calls were made as follows, unless noted: active = hit-call score of the fitted dose curve at least 0.9, where 1 is the maximum; inactive = score below 0.9.
# Assays:
# [1] = read-out: Monokine induced gamma interferon (MIG), CXCL9 (gene 4283); assay: BSK_SAg_MIG: BioMAP Diversity Plus: SAg Assay for Monokine induced gamma interferon (MIG) Biomarker Activity (AID 2283092); details: primary human HUVEC with PBMC; actives raise or lower the signal
# Method in brief: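 Values reflect bidirectional fitting of ELISA-measured MIG against DMSO vehicle, taken 24 h after dosing of a co-culture of human umbilical vein endothelial cells and peripheral blood mononuclear cells.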
# [2] = BSK_SAg_PBMCCytotoxicity: PBMC Cytotoxicity Assessment in the BioMAP Diversity Plus: SAg Assay (AID 2283093); details: primary human HUVEC with PBMC;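 also: PBMC viability measured as Alamar Blue reduction fluorescence at 546/580 nm; fitted both ways against DMSO so a hit may be loss or gain of signal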;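 as to AC50: PBMC superantigen activated with SEB plus TSST-1 one hour after compound addition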
# Method in brief: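 Alamar Blue reduction (6 h, ex/em 546/580 nm) read after 90 h culture of PBMC pre-dosed 1 h then stimulated with SEB plus TSST-1, 20 ng/mL each. Gain or loss of signal fitted relative to DMSO.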
# [3] = read-out: Interleukin-8 (IL8), CXCL8 (gene 3576); assay: BSK_SAg_IL8: BioMAP Diversity Plus: SAg Assay for Interleukin-8 (IL8) Biomarker Activity (AID 2283094); details: primary human HUVEC with PBMC; actives raise or lower the signal
# Method in brief: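 Primary human endothelial cells with PBMC, exposed 24 h; IL-8 determined by ELISA, analysed bidirectionally relative to DMSO.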
# [4] = BSK_SAg_Proliferation: Cell Proliferation Assessment in the BioMAP Diversity Plus: SAg Assay (AID 2283095); details: primary human HUVEC with PBMC;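 also: relative cell number as total protein by SRB absorbance in sub-confluent culture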
# Method in brief: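 A human primary co-culture of umbilical vein endothelium and blood mononuclear cells receives compound; relative cell number is quantified at 96 h by SRB staining and 560 nm absorbance, with DMSO-referenced bidirectional curve fitting.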
# [5] = BSK_SAg_SRB: Viability Assessment in the BioMAP Diversity Plus: SAg Assay (AID 2283096); details: primary human HUVEC with PBMC;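 also: cells read one day after compound addition; hits may be either gain or loss of signal compared with DMSO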
# Method in brief: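 SRB absorbance at 560 nm served as the viability read-out. Cells (HUVEC plus peripheral blood mononuclear cells) were TCA-fixed and stained 24 h post-dosing; activity fitted in both directions against DMSO controls.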
# [6] = target: human CYP2A6, CYP2A6 (gene 1548) (UniProt P11509); assay: NVS_ADME_hCYP2A6: NovaScreen (NVS) CYP450-related Enzyme Activity (ADME) Assay for human CYP2A6 (AID 2283099; active = hit-call score of the fitted dose curve at least 0.9, where 1 is the maximum)
# human CYP2A6, CYP2A6 (gene 1548), sequence (P11509 whole entry, looked up): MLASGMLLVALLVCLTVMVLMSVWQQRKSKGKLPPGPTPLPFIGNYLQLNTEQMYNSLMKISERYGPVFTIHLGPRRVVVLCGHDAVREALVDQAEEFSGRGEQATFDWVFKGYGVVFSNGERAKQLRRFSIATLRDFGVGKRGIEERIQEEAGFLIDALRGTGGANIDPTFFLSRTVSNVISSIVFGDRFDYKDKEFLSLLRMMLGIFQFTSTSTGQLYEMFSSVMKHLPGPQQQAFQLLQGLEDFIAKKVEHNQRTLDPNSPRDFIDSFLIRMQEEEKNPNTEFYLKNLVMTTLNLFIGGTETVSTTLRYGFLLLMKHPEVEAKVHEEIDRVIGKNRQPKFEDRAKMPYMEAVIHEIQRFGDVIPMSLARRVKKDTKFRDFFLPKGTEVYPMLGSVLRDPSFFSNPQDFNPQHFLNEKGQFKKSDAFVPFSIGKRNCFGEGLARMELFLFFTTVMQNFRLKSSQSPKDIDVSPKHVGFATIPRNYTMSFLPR
# Method in brief: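 Cell-free fluorescence readout of recombinant human CYP2A6 expressed in insect cells, read 0.5 h after dosing; loss of signal versus acetonitrile negative control. Primary screen in duplicate at 10 uM; actives re-run in concentration-response up to 20 uM.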
# [7] = target: human CYP2B6, CYP2B6 (gene 1555) (UniProt P20813); assay: NVS_ADME_hCYP2B6: NovaScreen (NVS) CYP450-related Enzyme Activity (ADME) Assay for human CYP2B6 (AID 2283101; active = hit-call score of the fitted dose curve at least 0.9, where 1 is the maximum)
# human CYP2B6, CYP2B6 (gene 1555), sequence (P20813 whole entry, looked up): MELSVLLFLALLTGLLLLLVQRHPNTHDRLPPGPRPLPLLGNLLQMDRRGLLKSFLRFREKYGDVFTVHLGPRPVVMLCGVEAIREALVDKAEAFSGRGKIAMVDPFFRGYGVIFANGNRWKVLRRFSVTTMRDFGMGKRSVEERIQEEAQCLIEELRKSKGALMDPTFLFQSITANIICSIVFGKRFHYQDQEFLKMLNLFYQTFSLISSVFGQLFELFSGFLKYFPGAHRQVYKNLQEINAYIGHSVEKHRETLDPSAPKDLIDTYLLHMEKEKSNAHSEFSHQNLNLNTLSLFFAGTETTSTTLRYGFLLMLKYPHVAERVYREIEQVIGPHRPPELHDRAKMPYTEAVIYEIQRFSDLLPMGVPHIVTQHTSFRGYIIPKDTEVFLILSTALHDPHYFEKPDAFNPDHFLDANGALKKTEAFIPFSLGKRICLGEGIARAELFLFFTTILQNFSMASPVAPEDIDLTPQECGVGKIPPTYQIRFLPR
# Method in brief: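 Compounds were first screened in duplicate at 10 uM against recombinant enzyme, with the fluorescent product measured after 1 hour. Active compounds were retested over a concentration series. Loss of fluorescence versus acetonitrile control was scored as reduced enzyme activity.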
# [8] = target: human CYP19A1, CYP19A1 (gene 1588) (UniProt P11511); assay: NVS_ADME_hCYP19A1: NovaScreen (NVS) CYP450-related Enzyme Activity (ADME) Assay for human CYP19A1 (AID 2283098; active = hit-call score of the fitted dose curve at least 0.9, where 1 is the maximum)
# human CYP19A1, CYP19A1 (gene 1588), sequence (P11511 whole entry, looked up): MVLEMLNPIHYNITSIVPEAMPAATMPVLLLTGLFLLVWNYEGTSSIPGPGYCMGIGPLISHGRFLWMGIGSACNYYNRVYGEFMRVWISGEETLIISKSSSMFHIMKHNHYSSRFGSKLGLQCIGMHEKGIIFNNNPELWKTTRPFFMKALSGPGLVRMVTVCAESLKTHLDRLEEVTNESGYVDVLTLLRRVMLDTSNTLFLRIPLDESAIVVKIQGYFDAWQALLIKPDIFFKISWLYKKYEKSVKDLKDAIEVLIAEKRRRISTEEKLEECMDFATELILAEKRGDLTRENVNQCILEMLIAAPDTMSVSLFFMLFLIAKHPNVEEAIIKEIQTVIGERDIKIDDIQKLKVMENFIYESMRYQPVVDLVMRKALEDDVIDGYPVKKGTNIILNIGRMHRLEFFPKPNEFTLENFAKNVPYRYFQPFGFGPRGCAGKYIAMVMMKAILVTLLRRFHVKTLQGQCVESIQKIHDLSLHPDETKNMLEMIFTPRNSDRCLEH
# Method in brief: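 Primary testing was in duplicate at a single 10 uM concentration, with actives followed up in concentration-response series. Fluorescence read-out of recombinant enzyme activity at 0.5 h, cell-free. Acetonitrile was the negative-control baseline.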
# [9] = target: human CYP1A1, CYP1A1 (gene 1543) (UniProt P04798); assay: NVS_ADME_hCYP1A1: NovaScreen (NVS) CYP450-related Enzyme Activity (ADME) Assay for human CYP1A1 (AID 2283100; active = hit-call score of the fitted dose curve at least 0.9, where 1 is the maximum)
# human CYP1A1, CYP1A1 (gene 1543), sequence (P04798 whole entry, looked up): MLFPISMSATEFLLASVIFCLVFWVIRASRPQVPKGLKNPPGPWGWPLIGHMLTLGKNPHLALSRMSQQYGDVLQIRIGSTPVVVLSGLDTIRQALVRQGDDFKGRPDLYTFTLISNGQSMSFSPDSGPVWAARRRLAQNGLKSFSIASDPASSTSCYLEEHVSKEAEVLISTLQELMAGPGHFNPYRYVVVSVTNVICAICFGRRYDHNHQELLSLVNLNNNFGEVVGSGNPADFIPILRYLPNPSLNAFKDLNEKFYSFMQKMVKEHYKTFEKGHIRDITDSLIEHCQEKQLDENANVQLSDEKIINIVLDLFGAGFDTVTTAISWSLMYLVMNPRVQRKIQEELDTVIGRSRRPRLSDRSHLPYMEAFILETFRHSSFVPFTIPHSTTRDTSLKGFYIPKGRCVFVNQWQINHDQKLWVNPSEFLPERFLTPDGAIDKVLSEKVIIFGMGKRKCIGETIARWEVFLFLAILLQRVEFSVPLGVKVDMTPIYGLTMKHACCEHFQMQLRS
# Protocol: NVS_ADME_hCYP1A1 is a biochemical, single-readout assay that uses extracted gene-proteins in a cell-free assay. Measurements were taken 1 hour after chemical dosing in a 96-well plate.NVS_ADME_hCYP1A1 is one of one assay component(s) measured or calculated from the NVS_ADME_hCYP1A1 assay. It is designed to make measurements of enzyme activity, a form of enzyme reporter, as detected with fluorescence intensity signals by Fluorescence technology.Data from the assay component NVS_ADME_hCYP1A1 was analyzed into 1 assay endpoint. This assay endpoint, NVS_ADME_hCYP1A1, was analyzed in the positive analysis fitting direction relative to Acetonitrile as the negative control and baseline of activity. Using a type of enzyme reporter, loss-of-signal activity can be used to understand changes in the enzymatic activity as they relate to the gene CYP1A1. Furthermore, this assay endpoint can be referred to as a primary readout, because this assay has produced multiple assay endpoints where this one serves a enzymatic activity function. To generalize the intended target to other relatable targets, this assay endpoint is annotated to the cyp intended target family, where the subfamily is xenobiotic metabolism.
# Binding assays used specific radioligands (tritiated, iodinated) with non-radioactive competitive displacement ligands in agonist or antagonist protocols (as indicated) and various reference compounds and inhibitors to titrate specific binding to receptors and transporters. Most enzyme assays (CYPs, kinases, phosphatases, proteases, HDACs) used recombinant protein and specific substrates (fluorescence mostly, some colorimetric and radioactive) and inhibitors, followed by a biochemical separation of substrate and product. All assays for the biochemical HTS were initially run in duplicate at a single concentration (10 uM for CYP450 assays and 25 uM for all others). Assay-chemical combinations meeting a pre-defined threshold (e.g., 30% inhibition and other criteria defined below) were then run in singleton concentration-response format with maximum concentration of 20 uM for CYPs and 50 uM for all others. Each assay was run with positive and negative controls, and concurrent controls on every plate. The follow-up (secondary) screen tested active chemical-pairs in concentration series, as well as a few additional assays not tested in the primary screen, some selected negative inactives, and several cases re-run in the concentration series for confirmatory purposes.
# [10] = target: human CYP1A2, CYP1A2 (gene 1544) (UniProt P05177); assay: NVS_ADME_hCYP1A2: NovaScreen (NVS) CYP450-related Enzyme Activity (ADME) Assay for human CYP1A2 (AID 2283102; active = hit-call score of the fitted dose curve at least 0.9, where 1 is the maximum)
# human CYP1A2, CYP1A2 (gene 1544), sequence (P05177 whole entry, looked up): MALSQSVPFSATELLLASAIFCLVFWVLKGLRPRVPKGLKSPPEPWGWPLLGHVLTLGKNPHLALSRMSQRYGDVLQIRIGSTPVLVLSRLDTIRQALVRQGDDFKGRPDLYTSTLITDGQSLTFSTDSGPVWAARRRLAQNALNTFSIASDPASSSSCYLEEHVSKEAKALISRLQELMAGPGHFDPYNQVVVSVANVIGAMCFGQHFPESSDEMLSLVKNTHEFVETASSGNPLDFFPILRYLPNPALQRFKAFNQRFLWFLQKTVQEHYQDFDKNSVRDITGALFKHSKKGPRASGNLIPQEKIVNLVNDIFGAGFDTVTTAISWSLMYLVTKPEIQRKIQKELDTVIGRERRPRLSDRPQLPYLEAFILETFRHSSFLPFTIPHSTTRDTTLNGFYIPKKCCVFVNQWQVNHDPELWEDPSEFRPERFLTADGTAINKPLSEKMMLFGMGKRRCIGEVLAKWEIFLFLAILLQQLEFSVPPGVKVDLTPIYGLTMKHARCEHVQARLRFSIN
# Method in brief: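 Cell-free recombinant human CYP1A2 expressed in insect cells, with fluorogenic substrate; fluorescence intensity read 0.5 h after dosing. Loss of signal relative to acetonitrile baseline scored. Primary screen in duplicate at 10 uM; actives retested in concentration series.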
structure (smiles),measurement,setting,value
CCCCCCCCCC[N+](C)(C)[O-],outcome,[1],inactive
same,outcome,[2],inactive
same,outcome,[3],inactive
same,outcome,[4],inactive
same,outcome,[5],inactive
CCc1nc(N)nc(N)c1-c1ccc(Cl)cc1,outcome,[1],inactive
same,outcome,[2],inactive
same,outcome,[3],inactive
same,outcome,[4],inactive
same,outcome,[5],inactive
same,outcome,[6],inactive
O=C1OC(c2ccc(O)cc2)(c2ccc(O)cc2)c2ccccc21,AC50,[1],36.8 µM (active)
same,outcome,[2],inactive
same,AC50,[3],20 µM (active)
same,AC50,[4],29.3 µM (active)
same,outcome,[5],inactive
same,outcome,[6],inactive
same,outcome,[7],inactive
Nc1nc(Cl)nc2c1ncn2[C@H]1C[C@H](O)[C@@H](CO)O1,outcome,[1],inactive
same,AC50,[2],0.642 µM (active)
same,outcome,[3],inactive
same,AC50,[4],0.147 µM (active)
same,AC50,[5],0.554 µM (active)
same,outcome,[8],inactive
CCCCC(CC)CO (stereo unspecified),outcome,[1],inactive
same,outcome,[2],inactive
same,outcome,[3],inactive
same,outcome,[4],inactive
same,outcome,[5],inactive
O=C(Oc1ccccc1)c1cccc(C(=O)Oc2ccccc2)c1,outcome,[1],inactive
same,outcome,[2],inactive
same,outcome,[3],inactive
same,AC50,[4],24.2 µM (active)
same,outcome,[5],inactive
CC(C)NCC(O)c1ccc(O)c(O)c1 (stereo unspecified),outcome,[1],inactive
same,AC50,[2],13.5 µM (active)
same,outcome,[3],inactive
same,AC50,[4],24.5 µM (active)
same,outcome,[5],inactive
O=NO,outcome,[1],inactive
same,outcome,[2],inactive
same,outcome,[3],inactive
same,outcome,[4],inactive
same,outcome,[5],inactive
NC1CCCCC1,outcome,[1],inactive
same,outcome,[2],inactive
same,outcome,[3],inactive
same,outcome,[5],inactive
same,outcome,[6],inactive
same,outcome,[7],inactive
COC(=O)CCC(=O)OC,outcome,[1],inactive
same,outcome,[2],inactive
same,outcome,[3],inactive
same,outcome,[5],inactive
COC(=O)[C@H]1[C@H]2C[C@@H]3c4[nH]c5cc(OC)ccc5c4CCN3C[C@H]2C[C@@H](OC(=O)c2cc(OC)c(OC)c(OC)c2)[C@@H]1OC,AC50,[1],24.5 µM (active)
same,AC50,[2],23.9 µM (active)
same,outcome,[9],inactive
CC(N)=O,outcome,[1],inactive
same,outcome,[2],inactive
same,outcome,[3],inactive
same,outcome,[8],inactive
O=C(O)c1cccnc1,outcome,[1],inactive
same,outcome,[2],inactive
same,outcome,[3],inactive
same,outcome,[5],inactive
CCCCCCC(C=O)=Cc1ccccc1,AC50,[1],31.5 µM (active)
same,AC50,[2],31 µM (active)
same,AC50,[3],29.8 µM (active)
same,AC50,[5],35.3 µM (active)
same,outcome,[8],inactive
NC=O,outcome,[1],inactive
same,outcome,[2],inactive
same,outcome,[3],inactive
same,outcome,[5],inactive
Cc1ccc(C(C)(C)C)c(O)c1,outcome,[1],inactive
same,outcome,[2],inactive
same,outcome,[3],inactive
same,outcome,[5],inactive
CN(C)CCCN1c2ccccc2Sc2ccc(Cl)cc21,AC50,[2],16.4 µM (active)
same,outcome,[9],inactive
c1ccc2occc2c1,outcome,[1],inactive
same,outcome,[2],inactive
same,outcome,[3],inactive
same,outcome,[5],inactive
CCCCC(CC)COP(=O)(OCC(CC)CCCC)OCC(CC)CCCC (stereo unspecified),outcome,[1],inactive
same,AC50,[2],0.197 µM (active)
same,outcome,[3],inactive
same,AC50,[5],5.38 µM (active)
C=CCc1ccc(OC)c(OC)c1,outcome,[1],inactive
same,outcome,[2],inactive
same,outcome,[3],inactive
same,outcome,[6],inactive
OCC(O)CO,outcome,[1],inactive
same,outcome,[2],inactive
same,outcome,[3],inactive
same,outcome,[5],inactive
CO[C@@H]1COCC[C@@H]1N[C@@H]1CC[C@@](C(=O)N2CCc3ncc(C(F)(F)F)cc3C2)(C(C)C)C1,outcome,[1],inactive
same,outcome,[2],inactive
same,outcome,[3],inactive
same,outcome,[5],inactive
CCCCC(CC)COC(=O)CCCCCCCC(=O)OCC(CC)CCCC (stereo unspecified),outcome,[1],inactive
same,outcome,[2],inactive
same,outcome,[3],inactive
same,outcome,[5],inactive
CCCC(=O)O,outcome,[1],inactive
same,outcome,[2],inactive
same,outcome,[3],inactive
same,outcome,[5],inactive
COc1ccc(C(=O)Nc2nc3ccccc3c(NCc3ccccc3)c2C#N)cc1,outcome,[1],inactive
same,outcome,[2],inactive
same,outcome,[3],inactive
same,outcome,[10],inactive
C=CCCCCCCCCCCCC,outcome,[1],inactive
same,outcome,[2],inactive
same,outcome,[3],inactive
same,outcome,[5],inactive
Cc1occc(=O)c1O,outcome,[1],inactive
same,outcome,[2],inactive
same,outcome,[3],inactive
same,outcome,[5],inactive
Cc1c(C)c2c(c(C)c1O)CCC(C)(COc1ccc(CC3SC(=O)NC3=O)cc1)O2 (stereo unspecified),AC50,[1],31.6 µM (active)
same,AC50,[2],20 µM (active)
same,AC50,[3],32.8 µM (active)
same,AC50,[5],23.7 µM (active)
CCOCCOCCO,outcome,[1],inactive
same,outcome,[2],inactive
same,outcome,[3],inactive
same,outcome,[5],inactive
CCC(C)N(C)C(=O)c1cc2ccccc2c(-c2ccccc2Cl)n1 (stereo unspecified),outcome,[1],inactive
same,outcome,[2],inactive
same,outcome,[3],inactive
same,outcome,[5],inactive
same,outcome,[9],inactive
O=C1c2c(O)cccc2Cc2cccc(O)c21,outcome,[1],inactive
same,outcome,[2],inactive
same,outcome,[3],inactive
same,outcome,[5],inactive
CCCCCCCCCCCCCCOS(=O)(=O)O,outcome,[1],inactive
same,AC50,[2],34.2 µM (active)
same,outcome,[3],inactive
same,outcome,[5],inactive
CC(=O)OCC(COC(C)=O)OC(C)=O,outcome,[1],inactive
same,outcome,[2],inactive
same,outcome,[3],inactive
same,outcome,[9],inactive
CC(C)COC(=O)CCCCC(=O)OCC(C)C,outcome,[1],inactive
same,outcome,[2],inactive
same,outcome,[3],inactive
same,outcome,[5],inactive
Cc1ccc(-c2cc(C(F)(F)F)nn2-c2ccc(S(N)(=O)=O)cc2)cc1,AC50,[1],34.6 µM (active)
same,AC50,[3],23.9 µM (active)
CN(C)C(=O)NC1(c2ccccc2)CCN(CCC[C@]2(c3ccc(Cl)c(Cl)c3)CCCN(C(=O)c3ccccc3)C2)CC1,outcome,[1],inactive
same,AC50,[2],7.62 µM (active)
same,outcome,[3],inactive
same,outcome,[5],inactive
same,outcome,[6],inactive
S=c1[nH]c2ccccc2s1,outcome,[1],inactive
same,outcome,[2],inactive
same,outcome,[3],inactive
same,AC50,[6],4.85 µM (active)
same,AC50,[7],1.28 µM (active)
same,outcome,[10],inactive
CC(C)c1cccc(C(C)C)c1NC(=O)NS(=O)(=O)c1cc(C(C)(C)O)co1,outcome,[1],inactive
same,outcome,[2],inactive
same,outcome,[3],inactive
same,outcome,[5],inactive
